A selection: hits, their analogues and other compounds. The true share with any hit is near 10%.
hNpr1 antagonist – human Npr1 receptor antagonism | P16066 | HEK293 hNpr1 GloSensor cGMP, ANP-stimulated luminescence | Potency, µM (top dose mostly 46.3 µM), for inactives: top-dose activity change, negative = inhibition, hits mostly inhibitors | 1.6% of 76,000 active | AID 1347048; calls by dose curve; also: % is scaled to controls: 0 for no effect and ±100 for the full control effect; nearly all actives have a fitted effect of over 60% in size
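HEK293 cells stably expressing human Npr1 and cGMP GloSensor pGS-40F, loaded 2 h with 2% GloSensor reagent, given compound 30 min at room temperature. Luminescence read before and 20 min after 0.1 nM hNppA.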
HEK293 tox – kills HEK 293 cells. Potency, µM (series often up to 115 µM), for the others: at the top dose activity change, negative = cytotoxicity, usual class: inhibitors. AID 1345083. HEK 293 viability, ATP luminescence (CellTiter-Glo), 48-72 h. 6.6% of 94,000 active; also: % is scaled to controls: 0 for no effect and ±100 for the full control effect; nearly all actives have a fitted effect of over 60% in size
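Viability of HEK 293 cells, plated at 250 cells/well, was judged by cellular ATP after compound treatment for 48 or 72 hr. Luminescence was imaged 10 min after CellTiter-Glo addition at room temperature.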
GPT2 inhibitor – inhibitors of human GPT2 alanine aminotransferase. Q8TD30. Recombinant GPT2, coupled pyruvate oxidase/HRP Amplex Red fluorescence. Potency, µM (highest dose often 57.7 µM), for the others: at the highest dose activity change, negative = inhibition, hits mostly inhibitors. 0.25% of 100,000 active. AID 1671188; also: % is scaled to controls: 0 for no effect and ±100 for the full control effect; nearly all actives have a fitted effect of over 60% in size
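GPT2 10ng/uL, a-KG 250uM, L-Ala 2mM, HEPES pH7.5 + 0.0001% Tween; 30 min RT. Then Amplex mix (PO/HRP/ThPP), 30 min RT dark, fluorescence. AOA 50uM used as positive control.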
NIH3T3 tox – cytotoxic compounds in NIH 3T3 cells; NIH 3T3 viability, CellTiter-Glo ATP luminescence, 48-72 h; Potency, µM (top dose mostly 96.7 µM), inactives show top-dose activity change, negative = cytotoxicity, hits mostly inhibitors; 4.3% of 94,000 active; AID 1345082; also: % is scaled to controls: 0 for no effect and ±100 for the full control effect; nearly all actives have a fitted effect of over 55% in size
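NIH 3T3 cells at 400 cells/well received 23 nL of compound by pintool and were incubated 48 or 72 h at 37 °C. Viability was read as ATP-coupled CellTiter-Glo luminescence.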
FLuc inh – Photinus pyralis luciferase inhibition. P08659. purified P. pyralis luciferase, luminescence, biochemical. Potency, µM (titrated, usually from 115 µM), hits mostly inhibitors. 2.5% of 76,000 active. AID 1347043; also: % is scaled to controls: 0 for no effect and ±100 for the full control effect; nearly all actives have a fitted effect of over 65% in size
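Inhibitors were tested against purified firefly luciferase in a biochemical, low-substrate format (both substrates at 10uM) and luminescence measured with a CCD imager.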
Npr1 antag conf – hNpr1 antagonism, confirmation assay; 76% of 1,400 active; AID 1347044; HEK293 hNpr1 cGMP GloSensor luminescence, ANP-stimulated; shares compounds with hNpr1 antagonist; Potency, µM (highest dose often 57.6 µM), inactives show at the top dose activity change, negative = inhibition, actives largely listed as inhibitors; calls by dose curve; also: nearly all actives have a fitted effect of over 70% in size
Npr2 selectivity – antagonizes human Npr2, subtype selectivity check | HEK293 hNpr2 GloSensor cGMP luminescence, CNP-stimulated | 67% of 1,400 active | shares compounds with hNpr1 antagonist | Potency, µM (titrated, usually from 57.6 µM), for inactives: top-dose activity change, negative = inhibition, most hits filed as inhibitors; calls by dose curve; also: nearly all actives have a fitted effect of over 70% in size
Target sequence (P20594 whole entry, looked up): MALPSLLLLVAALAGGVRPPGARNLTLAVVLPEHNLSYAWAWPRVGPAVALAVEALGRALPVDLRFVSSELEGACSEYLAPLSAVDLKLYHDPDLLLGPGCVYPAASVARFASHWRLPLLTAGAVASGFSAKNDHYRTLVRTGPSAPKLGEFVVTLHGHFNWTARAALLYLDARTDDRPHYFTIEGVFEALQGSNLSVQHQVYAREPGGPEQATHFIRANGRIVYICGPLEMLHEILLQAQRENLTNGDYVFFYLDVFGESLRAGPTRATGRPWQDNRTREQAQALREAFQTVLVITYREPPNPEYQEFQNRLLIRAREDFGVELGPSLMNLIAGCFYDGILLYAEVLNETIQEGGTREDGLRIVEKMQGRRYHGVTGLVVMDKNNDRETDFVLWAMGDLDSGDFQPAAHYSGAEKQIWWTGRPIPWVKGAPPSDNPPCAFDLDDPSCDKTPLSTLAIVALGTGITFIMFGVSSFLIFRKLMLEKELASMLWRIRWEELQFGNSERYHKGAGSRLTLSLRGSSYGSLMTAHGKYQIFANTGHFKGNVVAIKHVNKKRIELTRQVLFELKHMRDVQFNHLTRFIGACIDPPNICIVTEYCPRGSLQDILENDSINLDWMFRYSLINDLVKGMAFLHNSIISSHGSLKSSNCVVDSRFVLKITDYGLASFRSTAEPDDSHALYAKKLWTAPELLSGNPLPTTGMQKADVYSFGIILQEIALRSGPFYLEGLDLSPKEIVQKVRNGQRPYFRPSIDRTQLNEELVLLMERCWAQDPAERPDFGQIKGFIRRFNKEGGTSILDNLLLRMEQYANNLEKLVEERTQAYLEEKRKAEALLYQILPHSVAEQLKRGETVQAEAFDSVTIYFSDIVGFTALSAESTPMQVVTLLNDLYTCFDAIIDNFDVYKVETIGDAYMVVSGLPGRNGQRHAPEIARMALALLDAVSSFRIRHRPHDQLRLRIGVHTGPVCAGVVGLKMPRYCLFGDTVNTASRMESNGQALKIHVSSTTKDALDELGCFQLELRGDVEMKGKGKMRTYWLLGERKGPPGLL
FLuc inh counter – FLuc enzyme inhibition, Npr1 counter-screen; shares compounds with hNpr1 antagonist; AID 1347047; purified FLuc enzyme, luminescence, Km substrate; 0.7% of 1,400 active; Potency, µM (titrated, usually from 57.6 µM), for the others: at the top dose activity change, negative = inhibition, actives largely listed as inhibitors; also: series mostly up to about 58 µM; 0% is about no effect
GloSensor cGMP – control cell line activity, Npr1 antagonist counter-screen | shares compounds with hNpr1 antagonist | HEK293 GloSensor cGMP, SNP-stimulated, luminescence | Potency, µM (top dose mostly 57.6 µM), without a hit: at the top dose activity change, negative = inhibition, actives largely listed as inhibitors | 69% of 1,400 active; calls by dose curve; also: % is scaled to controls: 0 for no effect and ±100 for the full control effect; nearly all actives have a fitted effect of over 70% in size
* hit, by the source's call; i = inactive; u = inconclusive; x = no result shown; [ ] = remark or other dose. Unless noted, calls follow the shape of the dose curve; as a rule, active = well fitted curve in the direction sought with a large enough effect; inconclusive = small, poorly fitted or top-dose-only effect, or another doubt; inactive = no such curve, though single readings can be large; an effect the other way counts as inactive or inconclusive. Potency is read from the fitted curve at half-maximal effect.

SMILES	hNpr1 antagonist	HEK293 tox	GPT2 inhibitor	NIH3T3 tox	FLuc inh	Npr1 antag conf	Npr2 selectivity	FLuc inh counter	GloSensor cGMP
Cc1ccccc1C(=O)N1CCN(c2cc(-c3ccc(Cl)cc3)[nH]n2)CC1	11µM*	u	0%	u	i	19µM*	24µM*	-6%	17µM*
CC(C)NC(=O)N[C@H]1C[C@@H](Cc2cc(CN(C)c3ccccc3)on2)C1(C)C	-24%[70.6 µM]	u	-4%[88.5 µM]	u	i	x	x	x	x
O=C(NCCc1ccccc1)C1CCN(c2cc(C(F)(F)F)ncn2)CC1	-17%	-21%	0%	-15%	i	x	x	x	x
Cc1oc(-c2cccc(Oc3ccccc3)c2)nc1CN(C)Cc1cnc(N)nc1	-1%	u	2%	u	i	x	x	x	x
O=C(Nc1ccc(Oc2ccccc2)cc1)O[C@@H]1CO[C@H]2[C@@H]1OC[C@@H]2n1nnnc1SC1CCCC1	10µM*	25µM*	i	u	i	17µM*	17µM*	1%	14µM*
O=C(CCCc1c[nH]c2ccccc12)N1CCC(c2noc(COc3ccc(F)cc3)n2)CC1	11µM*	u	-11%	u	i	22µM*	24µM*	3%	17µM*
Cc1nc2c(c(-c3ccc(O)cc3)n1)CN(Cc1ccccc1)CCC2	0%	u	-5%	u	i	x	x	x	x
O=C(Nc1cccc2ccccc12)O[C@@H]1CO[C@H]2[C@@H]1OC[C@@H]2Nc1nccc(-c2cccc(F)c2)n1	-22%	40µM*	-23%	u	i	u	u	6%	-27%
O=C(Nc1ccc(F)cc1)C1CCN(c2cc(C(F)(F)F)ncn2)CC1	u	-30%	i	-33%	i	22µM*	u	0%	24µM*
Cn1nc2n(c1=O)CCN(C(=O)c1ccc(OC(F)(F)F)cc1)CC2	0%	i	3%	-4%	i	x	x	x	x
Cc1nn2c(c1-c1ccccc1Oc1ccccc1)N(C(=O)c1ccnn1C)CCC2	-15%[70.6 µM]	u	2%[88.5 µM]	-23%[138 µM]	i	x	x	x	x
Cc1ccc2c(C(=O)NCc3cccc(Cl)c3)cc(NC(=O)C(C)C)cc2n1	-14%	u	-28%	-21%	i	x	x	x	x
Cc1ccc(Nc2ccnc(N3CCC(C(=O)N4CCCC4)CC3)n2)cc1	x	u	i	u	x	x	x	x	x
CC(=O)Nc1ccc(C(=O)N2CCC3(CC2)N=C(c2ccc(Cl)cc2)NO3)cc1	u	u	i	-19%	i	22µM*	u	-4%	22µM*
COc1ccc(S(=O)(=O)N2CCc3c(C(=O)NCc4cccc(F)c4)cccc32)cc1	u	u	-22%	-25%	i	u	u	-13%	u
